# Reference: paper PMC4336329 (PLoS ONE, 2015)
# Screen size: about 310,000 compounds; about 14,000 (4.5%) showed an effect of 50% or more. The effect is printed as a negative number. This excerpt belongs to a sample that is enriched for strong results.
# Target: human ether-à-go-go-related gene (hERG) potassium channel (human, UniProt Q12809)
# Experiment: primary screen, population patch clamp on CHO cells stably expressing hERG; higher = less effect of the substance
# 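Further: peak tail current of the secondary pulse compared with the same well before compound.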
# human ether-à-go-go-related gene (hERG) potassium channel, sequence (Q12809 whole entry, looked up): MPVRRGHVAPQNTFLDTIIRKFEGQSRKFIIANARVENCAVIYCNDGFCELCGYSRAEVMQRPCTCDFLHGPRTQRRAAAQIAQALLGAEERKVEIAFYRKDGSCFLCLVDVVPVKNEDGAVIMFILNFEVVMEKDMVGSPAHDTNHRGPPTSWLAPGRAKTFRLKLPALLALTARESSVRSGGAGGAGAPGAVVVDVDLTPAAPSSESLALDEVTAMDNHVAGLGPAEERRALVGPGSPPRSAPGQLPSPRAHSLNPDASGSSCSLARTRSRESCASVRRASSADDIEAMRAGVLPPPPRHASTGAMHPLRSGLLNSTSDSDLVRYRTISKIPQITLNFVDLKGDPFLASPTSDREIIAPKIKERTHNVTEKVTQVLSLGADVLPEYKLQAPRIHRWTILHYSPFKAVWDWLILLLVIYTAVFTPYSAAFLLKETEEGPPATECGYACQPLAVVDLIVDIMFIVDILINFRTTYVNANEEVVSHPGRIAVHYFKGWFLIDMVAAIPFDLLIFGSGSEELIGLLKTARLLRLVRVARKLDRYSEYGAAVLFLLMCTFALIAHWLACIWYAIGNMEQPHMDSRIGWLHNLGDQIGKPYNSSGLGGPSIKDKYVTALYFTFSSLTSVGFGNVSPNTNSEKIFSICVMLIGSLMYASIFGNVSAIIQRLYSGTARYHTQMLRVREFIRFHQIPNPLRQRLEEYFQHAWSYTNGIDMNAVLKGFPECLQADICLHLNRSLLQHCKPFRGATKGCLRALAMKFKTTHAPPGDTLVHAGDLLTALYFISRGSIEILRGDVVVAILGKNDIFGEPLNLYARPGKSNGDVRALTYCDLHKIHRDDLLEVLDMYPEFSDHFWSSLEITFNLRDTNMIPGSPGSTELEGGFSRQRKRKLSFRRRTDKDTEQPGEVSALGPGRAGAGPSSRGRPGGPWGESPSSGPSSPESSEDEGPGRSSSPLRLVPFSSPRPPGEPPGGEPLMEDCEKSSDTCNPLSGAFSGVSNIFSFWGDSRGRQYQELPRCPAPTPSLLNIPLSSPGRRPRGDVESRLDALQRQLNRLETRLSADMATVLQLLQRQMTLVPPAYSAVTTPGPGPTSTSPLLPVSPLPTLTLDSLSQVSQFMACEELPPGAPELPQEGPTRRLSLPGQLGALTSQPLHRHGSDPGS
row,SMILES,"hERG current change (%, negative = inhibition) at 10uM"
1,COc1ccc(OC)c(C2C(C(C)=O)=C(O)C(=O)N2CCN2CCOCC2)c1 (stereo not shown),-6.92%
2,Cc1nc([N+](=O)[O-])c(NCCO)n1Cc1ccccc1,8.23%
3,COc1ccc(S(=O)(=O)N2CCC(n3cnc4ccccc43)CC2)cc1,-64.9%
4,COC(=O)c1ccc(CN2CCC(n3nccc3NC(=O)C3CC3)CC2)cc1,-55.6%
5,COC(=O)CNC(=O)c1c(-c2ccccc2Cl)noc1C,-5.68%
6,O=C(c1ccc([N+](=O)[O-])cc1)N1CCN(c2ncccn2)CC1,-77.8%
7,COc1cccc(CNC(C)(C)CO)c1OCc1ccc(Cl)cc1.Cl,-56.6%
8,COc1ccc(-c2cc(C(=O)N3CCN(c4cccc(C)c4C)CC3)c3ccccc3n2)cc1OC,22.9%
9,CCOC(=O)CN1CC23C=CC(O2)C(C(=O)NCCc2ccccc2)C3C1=O (stereo not shown),6.73%
10,COc1ccc(C)cc1-n1c(SCC(=O)Nc2cccc(C(=O)O)c2)nc2ccccc2c1=O,12%
11,Cc1cc(-c2csc3ncnc(N4CCN(C)CC4)c23)cc(C)c1C,-65.2%
12,CCOc1ccc2nc(NC(=O)C3CCN(C(=O)c4ccco4)CC3)sc2c1,10.1%
13,CC1(C)Cc2c(C#N)c(NCCN3CCOCC3)nc(-c3ccccc3)c2CO1,-17.1%
14,Oc1ccc(Br)cc1CN1CCCCCCC1,-47.6%
15,C/C=C(\C)C(=O)NNC(=O)c1sc(-c2ccccc2)nc1C,16%
16,Cc1cc(N)n2nc(C)c(-c3ccccc3)c2n1,-21.9%
17,COc1ccc(NC(=S)NCCC(c2ccccc2)c2ccccc2)c(OC)c1,2.53%
18,CCCCc1ccc(NC(=O)C(=O)NCCN2CCN(C(=O)c3ccc([N+](=O)[O-])cc3)CC2)cc1,-22.4%
19,CCNC(=S)N1CCN(CCN2C(=O)c3cccc4cccc(c34)C2=O)CC1,0.247%
20,O=C(CN1CCCCCCC1)N/N=C/c1ccccc1F,-35.6%
21,O=C(Nc1cccc(C(=O)O)c1)/C(=C\c1ccc2c(c1)OCO2)NC(=O)c1ccccc1Cl,3.5%
22,O=S(=O)(NCc1ccccn1)c1cc(OCC(F)(F)F)ccc1OCC(F)(F)F,-69.9%
23,CCc1nc(SCC(=O)Nc2cc(OC)ccc2OC)c2c(C)c(C)sc2n1,3.63%

row,SMILES,"hERG current change (%, negative = inhibition) at 10uM"
1,COc1ccc(CCC(=O)N2CCCC(Nc3ccc(OC)cc3)C2)cc1 (stereo not shown),-6.96%
2,Cc1ccc(C(=O)OCCOc2cccc(Cl)c2)cc1S(=O)(=O)N1CCOCC1,-12.2%
3,O=S(=O)(Cc1ccccc1)NCC1CCCN(Cc2ccc(F)c(F)c2)C1 (stereo not shown),-44.2%
4,N#C/C(=C\c1c(N2CCC(C(N)=O)CC2)nc2ccccn2c1=O)C(=O)NC1CCCCC1,20.9%
5,O=C(Nc1cccc(F)c1)C1CCN(C(=O)c2ccc(Br)cc2)CC1,-65.1%
6,CCN(CC)CCNC(=O)Cn1c(C)cc2ccccc2c1=O,1.83%
7,COc1ccc(F)c(CN2CCCC(CO)(Cc3cccc(Cl)c3)C2)c1 (stereo not shown),-30.6%
8,Cn1c(=O)n(CC(=O)N2CCN(c3nnc(-c4ccccc4)c4ccccc34)CC2)c2ccccc21,-56%
9,CC1CN(C(=O)CCc2ccccc2)C(C)CN1C(=O)CCc1ccccc1 (stereo not shown),-60.4%
10,O=C(CCn1c(=O)c2ccccc2n(Cc2cccnc2)c1=O)NCc1ccc2c(c1)OCO2,-5.1%
11,Cc1ccc(C(OCC(O)CN2CCCCC2)c2ccccc2)cc1 (stereo not shown),-86.6%
12,Cc1nc(Cc2nnc(SCC(=O)Nc3c(C)cccc3C)o2)cs1,15.1%
13,COc1ccc(NC(=O)CN2C3CCC2CC(O)(c2cccnc2)C3)cc1OC (stereo not shown),0.385%
14,CN(C)CCN(CC1CCCN(Cc2ccccc2F)C1)C(=O)c1ccc(Cl)cc1 (stereo not shown),-14%
15,CC(/C=C/c1ccccc1)=N\NC(=O)c1ccc2c(c1)OCCO2,3.3%
16,CN(CC(=O)NCc1ccc(Cl)cc1)S(=O)(=O)c1cccc2nsnc12,-52.5%
17,COc1ccc(CCN(C(=O)c2ccc(F)cc2)C2=CC3CCC(C2)N3C)cc1OC.Cl (stereo not shown),-46.6%
18,c1ccc2c(CNc3ccc(CNc4ncn[nH]4)cc3)cccc2c1,1.99%
19,Fc1ccc(C2c3cccn3CCN2C(=S)Nc2cccc(F)c2)cc1 (stereo not shown),6.02%
20,Cl.N[C@@H]1C[C@H]1c1ccccc1,14%
21,CC(C)(C)C(=O)Nc1c2c(nn1-c1ccc(F)cc1)CSC2,13.4%
22,O=C(CSc1nc2[nH]ncc2c(=O)n1-c1ccc(Cl)c(Cl)c1)NCc1ccccc1Cl,-11.4%
23,COc1ccc2cc(-c3ccccc3)c(=O)oc2c1,18%
